# Experimental data published in PubChem BioAssay (EPA / NIEHS).
# Where “and” joins values, the source holds several entries; their conditions need not be identical. Identical values can stand only once. Results filed as inconclusive are left out. Calls of active or inactive are those of the source. The calls were made as follows: active = hit-call score of the fitted dose curve at least 0.9, where 1 is the maximum; inconclusive = response in the unintended direction; inactive = score below 0.9.
# Assays:
# [1] = ATG_XTT_Cytotoxicity: Cytotoxicity Assessment in the Attagene TRANS-FACTORIAL HepG2 Assay (AID 2283584);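 as to AC50: cells exposed to compound for 24 h before reading; active means loss of viability signal versus DMSO baseline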
# Procedure, shortened: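 Viability endpoint from XTT after 24 h chemical exposure of reporter-transfected human HepG2 liver cells; signal loss fitted relative to DMSO negative control.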
# [2] = TOX21_p53_BLA_p2_viability: Viability Assessment in the Tox21 HCT-116 p53 Agonism Beta-lactamase Assay, Phase 2 (AID 2283591);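 also: compound exposure lasted 16 h at 37 °C; actives lower the ATP signal meaning cytotoxicity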
# Procedure, shortened: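 HCT116 p53-bla cells, 4000/well, dosed after 5 h plating (217-fold dilution of DMSO stocks) and incubated 16 h at 37C. Viability taken as cellular ATP by CellTiter-Glo luminescence after 30 min RT; signal loss marks cytotoxicity.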
# [3] = biological target: Cellular tumor antigen p53 (Homo sapiens) (UniProt P04637); test: TOX21_p53_BLA_p2_ratio: Tox21 HCT-116 p53 Agonism Beta-lactamase Assay, Ratio, Phase 2 (AID 2283592)
# Cellular tumor antigen p53 (Homo sapiens), sequence (P04637 whole entry, looked up): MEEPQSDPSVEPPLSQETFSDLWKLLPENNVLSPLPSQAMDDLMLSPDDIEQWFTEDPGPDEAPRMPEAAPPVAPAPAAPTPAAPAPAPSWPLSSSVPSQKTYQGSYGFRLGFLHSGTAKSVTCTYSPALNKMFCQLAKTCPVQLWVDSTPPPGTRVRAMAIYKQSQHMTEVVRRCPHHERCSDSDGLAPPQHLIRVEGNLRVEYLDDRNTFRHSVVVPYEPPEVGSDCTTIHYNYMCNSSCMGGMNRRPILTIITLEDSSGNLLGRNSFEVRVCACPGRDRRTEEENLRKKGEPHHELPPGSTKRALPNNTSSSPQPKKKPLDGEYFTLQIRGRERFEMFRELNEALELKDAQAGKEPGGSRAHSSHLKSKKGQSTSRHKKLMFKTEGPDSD
# Procedure, shortened: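 Gain-of-signal p53 agonism was scored from the beta-lactamase FRET ratio (460/530 nm, 405 nm excitation) in HCT116 cells treated 16 h at 37C, 5% CO2, with DMSO serving as negative control and baseline.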
# [4] = TOX21_p53_BLA_p3_viability: Viability Assessment in the Tox21 HCT-116 p53 Agonism Beta-lactamase Assay, Phase 3 (AID 2283593);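 also: cells exposed to compound for 16 h before reading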
# Procedure, shortened: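 HCT116 cells, 4000/well, dosed 5 h after plating by pin transfer (217-fold dilution from DMSO stock) and incubated 16 h at 37C, 5% CO2. Viability read as ATP luminescence with CellTiter-Glo after 30 min at room temperature.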
# [5] = biological target: Cellular tumor antigen p53 (Homo sapiens) (UniProt P04637); test: TOX21_p53_BLA_p3_ratio: Tox21 HCT-116 p53 Agonism Beta-lactamase Assay, Ratio, Phase 3 (AID 2283596)
# Procedure, shortened: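 HCT116 p53-bla cells (4000/well) given compound in DMSO (217-fold dilution) after 5 h, incubated 16 h at 37C. CCF4-AM substrate 2 h at room temperature; 460/530 nm emission ratio, gain fitted against DMSO.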
# [6] = TOX21_p53_BLA_p4_viability: Viability Assessment in the Tox21 HCT-116 p53 Agonism Beta-lactamase Assay, Phase 4 (AID 2283597);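 also: hits lower the luminescence signal meaning cytotoxicity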
# Procedure, shortened: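 Following a 16 h exposure at 37C, the treated HCT116 wells were first read for the FRET ratio. They were then lysed with CellTiter-Glo, and ATP luminescence was recorded after 30 min at room temperature.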
# [7] = biological target: Cellular tumor antigen p53 (Homo sapiens) (UniProt P04637); test: TOX21_p53_BLA_p5_ratio: Tox21 HCT-116 p53 Agonism Beta-lactamase Assay, Ratio, Phase 5 (AID 2283599)
# Procedure, shortened: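 HCT-116 p53-bla cells (4000/well) plated 5 h, dosed with compound (217-fold DMSO dilution) for 16 h at 37 C; CCF4-AM substrate 2 h at room temperature. Activity is the 460/530 nm emission ratio (405 nm excitation), fitted in gain-of-signal direction versus DMSO.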
# [8] = TOX21_p53_BLA_p5_viability: Viability Assessment in the Tox21 HCT-116 p53 Agonism Beta-lactamase Assay, Phase 5 (AID 2283600)
# Procedure, shortened: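 After the 460/530 nm beta-lactamase measurement, the wells received an ATP-detection luciferase reagent; signal was read 30 min later at RT. Compound treatment lasted 16 h on cells pre-incubated 5 h post-seeding.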
# [9] = biological target: Cellular tumor antigen p53 (Homo sapiens) (UniProt P04637); test: TOX21_p53_BLA_p4_ratio: Tox21 HCT-116 p53 Agonism Beta-lactamase Assay, Ratio, Phase 4 (AID 2283601)
# Procedure, shortened: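 HCT-116 p53 beta-lactamase reporter cells (4000/well) preincubated 5 h, then compound (217-fold dilution of DMSO stock) for 16 h at 37C. CCF4-AM substrate added 2 h at room temperature; 460/530 nm emission ratio fitted upward versus DMSO.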
structure (smiles),measurement,setting,value
O=C1CCCN1,outcome,[1],inactive
CC1CN1P(=O)(N1CC1C)N1CC1C (stereo unspecified),outcome,[1],inactive
O=[N+]([O-])c1c(Cl)c(Cl)cc(Cl)c1Cl,outcome,[1],inactive
same,outcome,[2],inactive
same,outcome,[3],inactive
same,outcome,[4],inactive
same,outcome,[5],inactive
same,outcome,[6],inactive
same,outcome,[7],inactive
same,outcome,[8],inactive
same,outcome,[9],inactive
C[C@]12CC[C@H](O)CC1=CC[C@@H]1[C@@H]2CC[C@]2(C)C(=O)CC[C@@H]12,outcome,[1],inactive
COS(=O)(=O)c1ccc(C)cc1,outcome,[1],inactive
C1CCC(NC2CCCCC2)CC1,outcome,[1],inactive
same,outcome,[2],inactive
same,outcome,[3],inactive
same,outcome,[4],inactive
same,outcome,[5],inactive
same,outcome,[6],inactive
same,outcome,[7],inactive
same,outcome,[8],inactive
same,outcome,[9],inactive
CC(=[OH+])/C=C(/C)[O-].CC(=[OH+])/C=C(/C)[O-].CC(=[OH+])/C=C(/C)[O-].[Fe],outcome,[1],inactive
COc1cc2c(cc1OC)[C@@]13CCN4CC5=CCO[C@H]6CC(=O)N2[C@H]1[C@H]6[C@H]5C[C@H]43,outcome,[1],inactive
same,outcome,[2],inactive
same,outcome,[3],inactive
same,outcome,[4],inactive
same,outcome,[5],inactive
same,outcome,[6],inactive
same,outcome,[7],inactive
same,outcome,[8],inactive
same,outcome,[9],inactive
CN(C)P(=O)(N(C)C)N(C)C,outcome,[1],inactive
same,outcome,[2],inactive
same,outcome,[3],inactive
same,outcome,[5],inactive
same,outcome,[6],inactive
same,outcome,[7],inactive
same,outcome,[8],inactive
same,outcome,[9],inactive
COc1cccc(C=O)c1,outcome,[1],inactive
same,outcome,[2],inactive
same,outcome,[3],inactive
same,outcome,[4],inactive
same,outcome,[5],inactive
same,outcome,[7],inactive
same,outcome,[8],inactive
same,outcome,[9],inactive
COc1ccc(C=O)cc1OC,outcome,[1],inactive
same,outcome,[2],inactive
same,outcome,[3],inactive
same,outcome,[4],inactive
same,outcome,[5],inactive
same,outcome,[7],inactive
same,outcome,[8],inactive
same,outcome,[9],inactive
CNC(=O)O/N=C/C(C)(C)S(C)=O (stereo unspecified),outcome,[1],inactive
same,outcome,[2],inactive
same,outcome,[3],inactive
same,outcome,[5],inactive
same,outcome,[7],inactive
same,outcome,[9],inactive
Clc1ccc(COC(Cn2ccnc2)c2ccc(Cl)cc2Cl)cc1 (stereo unspecified),outcome,[1],inactive
same,AC50,[2],64.8 µM (active) and 73 µM (active) and 33.7 µM (active)
same,AC50,[3],60.3 µM (active) and 33.3 µM (active) and 23.5 µM (active)
same,AC50,[4],72.9 µM (active) and 73.5 µM (active) and 23 µM (active)
same,AC50,[5],66.3 µM (active) and 45.5 µM (active) and 34.6 µM (active)
same,AC50,[6],70.5 µM (active) and 61.1 µM (active) and 37.6 µM (active)
same,AC50,[7],79.1 µM (active) and 60.7 µM (active) and 38.7 µM (active)
same,AC50,[8],85.2 µM (active) and 75.6 µM (active) and 36.2 µM (active)
same,AC50,[9],77.8 µM (active) and 62 µM (active) and 33.9 µM (active)
CCC[CH2][Sn]([CH2]CCC)([CH2]CCC)[O]C(=O)c1ccccc1,AC50,[1],0.906 µM (active)
same,AC50,[2],930 nM (active)
same,AC50,[3],23.9 µM (active)
same,AC50,[5],24.4 µM (active)
same,AC50,[6],953 nM (active)
same,AC50,[7],24.7 µM (active)
same,AC50,[8],1.77 µM (active)
same,AC50,[9],27.2 µM (active)
O=S(=O)(c1ccc(Cl)cc1)c1ccc(Cl)cc1,outcome,[1],inactive
same,outcome,[2],inactive
same,outcome,[3],inactive
same,outcome,[4],inactive
same,outcome,[5],inactive
same,outcome,[6],inactive
same,outcome,[7],inactive
same,outcome,[8],inactive
same,outcome,[9],inactive
COc1ccc(C=O)cc1,outcome,[1],inactive
same,outcome,[2],inactive
same,outcome,[3],inactive
same,outcome,[5],inactive
same,outcome,[6],inactive
same,outcome,[7],inactive
same,outcome,[9],inactive
CCCCOCCOC(C)=O,outcome,[1],inactive
same,outcome,[2],inactive
same,outcome,[3],inactive
same,outcome,[5],inactive
same,outcome,[6],inactive
same,outcome,[7],inactive
same,outcome,[9],inactive
COP(=S)(OC)Oc1ccc(S(=O)(=O)N(C)C)cc1,outcome,[1],inactive
same,outcome,[2],inactive
same,outcome,[3],inactive
same,outcome,[5],inactive
same,outcome,[6],inactive
same,outcome,[7],inactive
same,outcome,[8],inactive
same,outcome,[9],inactive
Cc1ccccc1C(=O)Nc1cccc(OC(C)C)c1,outcome,[1],inactive
same,outcome,[2],inactive
same,outcome,[3],inactive
same,outcome,[4],inactive
same,outcome,[6],inactive
same,outcome,[7],inactive
same,outcome,[8],inactive
same,outcome,[9],inactive
CC(Br)C(=O)O (stereo unspecified),outcome,[1],inactive
same,outcome,[2],inactive
same,outcome,[3],inactive
same,outcome,[4],inactive
same,outcome,[5],inactive
same,outcome,[6],inactive
same,outcome,[7],inactive
same,outcome,[8],inactive
same,outcome,[9],inactive
Cl/C=C\C[N+]12CN3CN(CN(C3)C1)C2,outcome,[1],inactive
same,outcome,[2],inactive
same,outcome,[3],inactive
same,outcome,[5],inactive
same,outcome,[7],inactive
same,outcome,[9],inactive
C=CC#N,outcome,[1],inactive
same,outcome,[2],inactive
same,outcome,[3],inactive
same,outcome,[5],inactive
same,outcome,[6],inactive
same,outcome,[7],inactive
same,outcome,[8],inactive
same,outcome,[9],inactive
CCC(C)c1cccc(C(C)CC)c1O (stereo unspecified),outcome,[1],inactive
same,outcome,[2],inactive
same,outcome,[3],inactive
same,outcome,[4],inactive
same,outcome,[6],inactive
same,outcome,[7],inactive
same,outcome,[9],inactive
O=C/C=C/c1ccccc1,outcome,[1],inactive
same,outcome,[2],inactive
same,outcome,[3],inactive
same,outcome,[4],inactive
same,outcome,[5],inactive
same,outcome,[6],inactive
same,outcome,[7],inactive
same,outcome,[8],inactive
same,outcome,[9],inactive
O=P(O)(O)CN(CP(=O)(O)O)CP(=O)(O)O,outcome,[1],inactive
same,outcome,[2],inactive
same,outcome,[4],inactive
same,outcome,[5],inactive
same,outcome,[9],inactive
COC(=O)c1sccc1S(=O)(=O)NC(=O)Nc1nc(C)nc(OC)n1,outcome,[1],inactive
same,outcome,[2],inactive
same,outcome,[3],inactive
same,outcome,[4],inactive
same,outcome,[5],inactive
same,outcome,[6],inactive
same,outcome,[7],inactive
same,outcome,[8],inactive
same,outcome,[9],inactive
